CHT block: inhibitors of human choline transporter CHT | High affinity choline transporter 1 (Homo sapiens), Q9GZV3 | CHT-expressing cells, membrane potential dye, choline response; hits give low values | B-score at 10 µM | 0.86% of 310,000 active;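 active means B-score over 3 SD under the library average, and starting fluorescence ratio not unusually high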;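 further: choline stimulus applied at its EC90 after an EC20 pre-addition; B-score computed on integrated fluorescence ratio after choline addition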
CHT allo act: CHT positive allosteric modulators, primary screen, cell-based, membrane potential dye, choline EC20. B-score at 10 µM. 0.49% of 310,000 active. High affinity choline transporter 1 (Homo sapiens), Q9GZV3. CHT-expressing cells; hits give high values; LV-AA mutant CHT in HEK293 cells;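 active means initial fluorescence not abnormally high and integrated response B-score, plate-corrected, over 3 SD above library mean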
ANO1 activ: TMEM16A chloride channel activators or potentiators, primary screen, cell-based, HTS; Anoctamin-1 (Mus musculus), Q8BHY3; HEK293 TMEM16A/YFP-H148Q/I152L, iodide quench fluorescence; hits give low values; B-score at 10 µM; AID 623877, 2012; 0.3% of 340,000 active;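 active means fluorescence-ratio B-score plate-corrected deviation score at least 3 library SD below zero, with starting fluorescence score within 5 deviations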;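 further: channel opened by trigger with iodide after compound preincubation; score built on the fluorescence ratio of max minus min over baseline; more negative score means more quench and so TMEM16A activation or potentiation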
IDE cell activ: human IDE activators in live cells, primary screen, fluorescence polarization, HEK cells, FAbeta-B substrate. Insulin-degrading enzyme (Homo sapiens), P14735. FAbeta-B cleavage; 0% vehicle, 100% cell-free pure enzyme wells. activation, % at 5.96 µM. 0.073% of 340,000 active. AID 493087, 2011;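 active means activation above the mean of all tested compounds plus 3 SD, set per screening campaign, cut at about 17% in these data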
Target sequence (P14735 whole entry, looked up): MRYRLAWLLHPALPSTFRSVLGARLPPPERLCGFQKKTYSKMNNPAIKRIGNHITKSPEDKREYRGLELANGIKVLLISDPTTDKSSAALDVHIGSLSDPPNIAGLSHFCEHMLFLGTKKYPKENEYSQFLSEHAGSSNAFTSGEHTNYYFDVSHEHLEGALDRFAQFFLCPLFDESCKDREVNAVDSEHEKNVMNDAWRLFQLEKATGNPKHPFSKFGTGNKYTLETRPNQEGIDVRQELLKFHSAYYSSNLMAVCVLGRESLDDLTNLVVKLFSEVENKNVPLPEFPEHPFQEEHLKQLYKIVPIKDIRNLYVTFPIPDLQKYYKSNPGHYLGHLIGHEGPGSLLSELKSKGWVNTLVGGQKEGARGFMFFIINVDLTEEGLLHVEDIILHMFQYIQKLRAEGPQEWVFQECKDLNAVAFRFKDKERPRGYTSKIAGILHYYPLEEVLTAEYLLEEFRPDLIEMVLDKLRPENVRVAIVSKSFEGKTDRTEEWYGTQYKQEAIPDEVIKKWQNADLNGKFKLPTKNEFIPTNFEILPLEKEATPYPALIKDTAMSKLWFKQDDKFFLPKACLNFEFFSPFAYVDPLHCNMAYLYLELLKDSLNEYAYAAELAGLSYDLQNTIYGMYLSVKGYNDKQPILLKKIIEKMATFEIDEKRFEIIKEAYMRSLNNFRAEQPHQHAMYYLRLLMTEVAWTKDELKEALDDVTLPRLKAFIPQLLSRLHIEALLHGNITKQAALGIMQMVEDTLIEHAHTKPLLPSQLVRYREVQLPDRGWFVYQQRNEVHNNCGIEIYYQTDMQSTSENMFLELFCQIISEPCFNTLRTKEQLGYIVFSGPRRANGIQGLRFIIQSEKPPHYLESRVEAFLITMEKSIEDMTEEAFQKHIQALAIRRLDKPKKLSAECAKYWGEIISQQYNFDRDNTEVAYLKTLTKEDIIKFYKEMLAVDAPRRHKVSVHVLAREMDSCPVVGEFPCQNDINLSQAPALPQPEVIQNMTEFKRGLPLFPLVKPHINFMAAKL
IDE inh: human IDE inhibitors in live cells, primary screen, fluorescence polarization, HEK cells, FAbetaB substrate; FAbetaB cleavage; inhibition, % at 5.59 µM; AID 434962, 2010; 0.41% of 320,000 active;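 active means percent inhibition above the average of all tested compounds plus 3 SD, set per screening campaign, cut at about 16% in these data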;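 further: IDE supplied by intact live HEK cells; FP after avidin binding of uncleaved biotin substrate so inhibition keeps polarization high; 0% = DMSO wells and 100% = 60 µM reference IDE inhibitor Ii1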
TMEM16A inh: TMEM16A chloride channel inhibitors, primary screen, cell-based, HTS | HEK293 TMEM16A/YFP iodide influx fluorescence, ionomycin | AID 588511, 2011 | 1.2% of 310,000 active | Anoctamin-1 (Mus musculus), Q8BHY3 | normalized B-score (activity score, 25-100; higher = stronger inhibition) at 10 µM;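 active means ratio plate-corrected score three or more library SD toward inhibition, starting fluorescence score within five deviations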;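 further: score derived from kinetic fluorescence span divided by baseline fluorescence per well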
CHT act confirm: CHT activators, confirmation, cell-based, membrane potential dye, duplicate; shares compounds with CHT allo act; CHT-expressing cells, membrane potential dye fluorescence (FDSS); % of choline EC20–EC90 response window; HEK293 expressing CHT LV-AA mutant; choline added at its EC20; activation, % at 10 µM; 91% of 2,500 active;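 active means primary screen active, with duplicate mean activation above negative control mean plus 3 SD, cut at about 11% in these data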
HEK293 MP dye: membrane potential response in parental HEK293 cells, counter-screen for CHT activator project, cell-based, membrane potential dye. membrane potential dye fluorescence (FDSS); measured after EC20 choline addition. shares compounds with CHT allo act. ratio readout change at 10 µM, hits read low. 62% of 2,500 active;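 active means duplicate-averaged ratio beyond 3 SD from buffer wells, up or down, though filed actives are nearly all decreases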
An asterisk follows results filed as active. In the library only some 2.7% were active in any assay of this set; here they are far more common.

How did Cc1ccc(S(=O)(=O)N2CCCCC2)cc1NC(=O)CSc1nc(N)cc(=O)[nH]1 do in these assays?
ANO1 activ: inactive; IDE cell activ: 0; IDE inh: -3

How did COc1ccc(CN(C)C(=O)c2cnc(C)cn2)c(OC)c1OC do in these assays?
CHT block: inactive; CHT allo act: inactive; ANO1 activ: inactive; IDE cell activ: 1; IDE inh: -2; TMEM16A inh: inactive

What do the screens show for `Cc1ccc(-c2cn(S(=O)(=O)c3cccc4nsnc34)nc2N)cc1`?
CHT block: inactive; CHT allo act: inactive; ANO1 activ: inactive; IDE cell activ: 5; IDE inh: 2; TMEM16A inh: inactive

Results for CCOc1ccc(-c2cnc3n2CCC3)cc1 ?
CHT block: inactive; CHT allo act: inactive; ANO1 activ: inactive; IDE cell activ: -2; IDE inh: 0; TMEM16A inh: inactive; CHT act confirm: 50*; HEK293 MP dye: -39*

How did CN1Cc2c(N3CCOCC3)nc3sc(C#N)c(N)c3c2CC1(C)C do in these assays?
CHT block: inactive; CHT allo act: inactive; ANO1 activ: inactive; IDE cell activ: 4; IDE inh: -1; TMEM16A inh: inactive; CHT act confirm: 50*; HEK293 MP dye: -55*

How did CC(NS(=O)(=O)c1cn(C)c(=O)n(C)c1=O)c1ccccc1 (centres undefined) do in these assays?
CHT block: inactive; CHT allo act: inactive; ANO1 activ: inactive; IDE cell activ: 0; IDE inh: 2; TMEM16A inh: inactive

Results for COc1ccc2nc(C)cc(NCCN3CCOCC3)c2c1 ?
CHT block: inactive; CHT allo act: inactive; ANO1 activ: inactive; IDE cell activ: 5; IDE inh: 2; TMEM16A inh: inactive

How did Cc1ccc(S(=O)(=O)N2CCN(C(=O)CC(C)n3nc(C)c(Cl)c3C)CC2)cc1 (centres undefined) do in these assays?
CHT block: inactive; CHT allo act: inactive; ANO1 activ: inactive; IDE cell activ: 1; IDE inh: -3; TMEM16A inh: inactive

How did Cc1cccn2cc(CNc3ccccc3)nc12 do in these assays?
CHT block: inactive; CHT allo act: inactive; ANO1 activ: inactive; IDE cell activ: 1; IDE inh: -4; TMEM16A inh: inactive; CHT act confirm: 31*; HEK293 MP dye: -26*

Results for CCCCCCn1cc(C(=O)O)c(=O)c2cc(F)c(N3CCN(C)CC3)cc21 ?
CHT block: inactive; CHT allo act: 6.9*; ANO1 activ: inactive; IDE cell activ: 5; IDE inh: 1; TMEM16A inh: inactive; CHT act confirm: 59*; HEK293 MP dye: -76*

Results for COc1ccc(Cl)cc1NC(=O)CN(C)C(=O)c1cc2c(s1)CCCC2 ?
ANO1 activ: inactive; IDE cell activ: 3

What do the screens show for `COc1cc(C(=O)NCc2ccc(S(N)(=O)=O)cc2)ccc1OCC(=O)Nc1cccc(C(F)(F)F)c1`?
CHT block: inactive; CHT allo act: inactive; ANO1 activ: inactive; IDE cell activ: 6; IDE inh: 0; TMEM16A inh: inactive

Source: PubChem BioAssay (several laboratories)
